Data reported in PubChem BioAssay (NCATS).
Results filed as inconclusive are left out. Entries that show only a call come without a potency. The source made the active and inactive calls. The call rests on the fitted dose curve; in most records, active means well fitted inhibition curve with a large enough effect; inconclusive means small, poorly fitted or top-dose-only effect; inactive means flat fitted curve, though single readings scatter.

System: astro (control astrocytes)
Test: Drug repurposing screens with cells derived from glioblastoma tumor samples (AID 1345199); further: nearly all actives have a fitted effect of over 40% in size
Settings: viability, ATP luminescence, 48 h; series mostly up to 45.9 µM
Protocol: CD133+ cells were isolated from GBM patient biopsies and cultured as neurospheres. Neurospheres from four patients were used to screen the NCATS pharmaceutical collection (NPC) library of approved drugs and bioactive compounds. […] The neurospheres were incubated with drugs for 48 hours in 1536-well format, then assayed with an ATP content cell viability assay. […] These hits were cherry picked to confirm activity in the four original GBM lines screened plus three other slower growing GMB lines (unable to yield enough cells for a full primary screen). Variable activities of the confirmed primary hits in the different GBM patient lines were observed. The patient line 206 responded to the greatest number of compounds and line 923 responded to the least amount of active compounds.

SMILES	Potency
CC1=CC(=O)NS(=O)(=O)O1	inactive
[O]=[Bi][O]C(=O)[O][Bi]=[O]	inactive
O=C(O)COc1ccccc1/C=N/NC(=O)c1ccncc1	inactive
CC1CCC(NC(=O)N(CCCl)N=O)CC1 (stereo not given)	inactive
C=C1C(CCl)(CCl)C2(Cl)C(Cl)C(Cl)C1(Cl)C2(Cl)Cl (stereo not given)	inactive
CCC(Oc1ccccc1)C(=O)N[C@@H]1C(=O)N2[C@@H]1SC(C)(C)[C@@H]2C(=O)O (stereo not given in full)	inactive
CCCCCCCCCC(=O)NO	inactive
NC(=O)[C@H]1O[C@@H](O)[C@H](O)[C@@H](O)[C@@H]1O	inactive
CC(=O)[C@@]1(O)CC[C@H]2[C@@H]3C=C(Cl)C4=CC(=O)[C@@H]5C[C@@H]5[C@]4(C)[C@H]3CC[C@@]21C	inactive
CC(C)CN(C[C@@H](OP(=O)(O)O)[C@H](Cc1ccccc1)NC(=O)O[C@H]1CCOC1)S(=O)(=O)c1ccc(N)cc1	inactive
C=C1c2c(Cl)ccc(O)c2C(O)=C2C(=O)[C@]3(O)C(O)=C(C(N)=O)C(=O)[C@@H](N(C)C)[C@@H]3[C@@H](O)[C@H]12	inactive
O=C(O[C@H]1CN2CCC1CC2)N1CCc2ccccc2[C@@H]1c1ccccc1	inactive
CCN(CC)CCCC(C)Nc1cc(/C=C/c2ccccc2Cl)nc2cc(Cl)ccc12 (stereo not given)	inactive
O=C(O)CN(CC(=O)O)CC1=CC2C(=CC1=O)Oc1cc(O)c(CN(CC(=O)O)CC(=O)O)cc1C21OC(=O)c2ccccc21 (stereo not given)	inactive
S=C=Nc1ccc(N=C=S)cc1	inactive
CC(=O)NCCCS(=O)(=O)O	inactive
CC(C)NCC(O)COc1ccccc1-n1cccc1 (stereo not given)	inactive
Cc1cccc(C)c1NC(=O)C1CCCCN1C (stereo not given)	inactive
CCCCC[C@H](O)/C=C/[C@@H]1[C@H]2C/C(=C/CCCC(=O)O)O[C@H]2C[C@H]1O	inactive
CC(=O)Oc1cccc(C(=O)O)c1OC(C)=O	inactive

SMILES	Potency
CN(C)C=Nc1c(I)cc(I)c(CCC(=O)O)c1I	inactive
Nc1nccs1	inactive
CNC(=O)c1c(I)c(C(=O)NCC(=O)Nc2c(I)c(C(=O)O)c(I)c(C(=O)NCCO)c2I)c(I)c(N(C)C(C)=O)c1I	inactive
CC(CC=O)CCCC(C)(C)O (stereo not given)	inactive
C[C@@H]1C[C@H]2[C@@H]3CCC4=CC(=O)C=C[C@]4(C)[C@@]3(F)[C@@H](O)C[C@]2(C)[C@@]1(O)C(=O)COC(=O)c1cccc(S(=O)(=O)O)c1	inactive
CCOC(=O)[C@@H](N)CS	inactive
Cc1cc(C)c(NC(=O)C[C@H](CC(=O)O)c2cccc3ccccc23)c(C(=O)N2CCC3(CCCC3)CC2)c1	inactive
Cc1cc2nc3c(=O)[nH]c(=O)nc-3n(C[C@H](O)[C@H](O)[C@H](O)COP(=O)(O)OP(=O)(O)OC[C@H]3O[C@@H](n4cnc5c(N)ncnc54)[C@H](O)[C@@H]3O)c2cc1C	inactive
Cc1cccc(Nc2ncccc2C(=O)O)c1C	inactive
CCCCCCCCCCCCCCCCCCCCCC(=O)Nc1ccn([C@@H]2O[C@H](CO)[C@@H](O)[C@@H]2O)c(=O)n1	inactive
Cc1ncc(COP(=O)(O)O)c(CN)c1O	inactive
CC(C)=CCC/C(C)=C/CC/C(C)=C/CC/C=C(\C)CC/C=C(\C)CCC=C(C)C	inactive
CCCCCCCCCCCCCCCCCC(=O)OC[C@@H](O)[C@H]1OC[C@H](O)[C@H]1O	inactive
CCN(CC)C(=S)S	inactive
FC(F)(F)COCC(F)(F)F	inactive
CC(CNC(=O)c1cccnc1)NC(=O)c1cccnc1 (stereo not given)	inactive
O.O.O.O.O.O.O.O=S(=O)([O-])[O-].[Co+2]	inactive
COc1ccc([C@@H]2CC(=O)c3c(O)cc(O[C@@H]4O[C@H](CO[C@@H]5O[C@@H](C)[C@H](O)[C@@H](O)[C@H]5O)[C@@H](O)[C@H](O)[C@H]4O)cc3O2)cc1O	inactive
CN[C@@H]1[C@H](O[C@H]2[C@H](O[C@H]3[C@H](O)[C@@H](O)[C@H](N=C(N)N)[C@@H](O)[C@@H]3N=C(N)N)O[C@@H](C)[C@]2(O)C=O)O[C@@H](CO)[C@H](O)[C@H]1O	inactive
CCC[C@@H]1C[C@@H](C(=O)N[C@@H]([C@H]2O[C@H](SC)[C@H](O)[C@@H](O)[C@H]2O)[C@H](C)Cl)N(C)C1	inactive
